ELG1 genotoxic = genotoxicity induction in ELG1-luciferase HEK293T cells. Potency, µM (top dose mostly 46 µM), inactives show at the highest dose activity change, positive = activation, hits mostly activators. actives 1.3% (n = 330,000). HEK293T ELG1-luciferase reporter, luminescence, 16 h. AID 504466; also: % of control where 0% means no effect; nearly all actives have a fitted effect of over 60% in size
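Step 1: seed 2,000 HEK293T ELG1-luciferase cells per well. Step 2: add compound or DMSO, incubate 16 hr at 37 °C. Step 3: ONE-Glo, 30 min at room temperature, read luminescence.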
Rab9 prom act = Rab9 promoter activation; Potency, µM (highest dose often 9.22 µM), for the others: at the highest dose activation, negative = inhibition, hits mostly activators; Huh7 Rab9 promoter-luciferase reporter, luminescence, 24 h; actives 2.8% (n = 320,000); also: % of control where 0% means no effect; nearly all actives have a fitted effect of over 60% in size
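Luciferase signal after 10 min detection reagent at ambient indicates Rab9 promoter upregulation; stably transfected Huh7 cells were treated 24 h with compound in DMSO at 37 °C, 5% CO2.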
FLuc counter = firefly luciferase modulation, counter-screen for miR-21 project; Potency, µM (highest dose often 57.5 µM), for the others: top-dose activity change, negative = inhibition, usual class: inhibitors; purified FLuc, Km substrates, luminescence inhibition; P08659; actives 6.9% (n = 360,000); AID 588342;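 also: plate controls were vehicle for no effect and reference inhibitor for full effect; nearly all actives have a fitted effect of over 55% in size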
Target sequence (P08659 whole entry, looked up): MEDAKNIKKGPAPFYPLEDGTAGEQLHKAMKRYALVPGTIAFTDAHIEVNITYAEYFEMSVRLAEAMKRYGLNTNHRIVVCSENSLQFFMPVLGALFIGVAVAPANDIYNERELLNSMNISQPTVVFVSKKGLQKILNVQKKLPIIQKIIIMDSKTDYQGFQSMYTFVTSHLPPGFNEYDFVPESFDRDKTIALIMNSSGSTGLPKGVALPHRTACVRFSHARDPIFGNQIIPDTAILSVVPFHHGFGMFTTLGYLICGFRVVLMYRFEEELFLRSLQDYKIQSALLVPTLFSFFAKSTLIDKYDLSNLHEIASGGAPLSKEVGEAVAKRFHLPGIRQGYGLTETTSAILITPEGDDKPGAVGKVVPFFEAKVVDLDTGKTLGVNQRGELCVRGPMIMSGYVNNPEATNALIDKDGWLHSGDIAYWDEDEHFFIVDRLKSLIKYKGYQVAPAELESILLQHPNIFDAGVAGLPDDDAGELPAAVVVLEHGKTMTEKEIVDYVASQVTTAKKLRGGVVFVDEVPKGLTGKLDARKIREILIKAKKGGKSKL
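Purified P. pyralis luciferase (10nM final) with 10uM D-luciferin and 10uM ATP (Km levels) in 50mM Tris acetate pH 7.5, 10mM Mg acetate, 0.01% Tween-20, 0.05% BSA; qHTS 6-point titration, ~60 µM downward; luminescence read.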
NPC1 prom act = NPC1 promoter activation; Huh7 NPC1 promoter luciferase reporter, 24 h; Potency, µM (series often up to 9.22 µM), for inactives: top-dose activation, most hits filed as activators; actives 2.4% (n = 320,000); AID 485313; also: % of control where 0% means no effect; nearly all actives have a fitted effect of over 60% in size
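Readout is luciferase luminescence, reflecting NPC1 promoter activation in stably transfected Huh7 cells after 24 h compound exposure at 37 °C in reduced-serum medium with 10% FBS.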
SMN2 splice up = SMN2 splice variant enhancement | Potency, µM (highest dose often 46.1 µM), inactives show at the highest dose activity change, positive = activation, hits mostly activators | HEK293 SMN2-luciferase splicing reporter, luminescence, 30-36 h | actives 2.8% (n = 210,000); also: % of control where 0% means no effect; nearly all actives have a fitted effect of over 55% in size
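qHTS luciferase splicing reporter: luminescence rises when SMN2 exon 7 is included in transfected HEK293 cells. Compound exposure lasted 30-36 h at 37C, with 4.5 mM final sodium butyrate as control, followed by a ONE-Glo read.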
Luc counter = counter-screen: inhibitors of Kinase-Glo firefly luciferase | Potency, µM (top dose mostly 38.3 µM), for the others: at the top dose activity change, negative = inhibition, actives largely listed as inhibitors | AID 1379 | Q27757 | actives 0.28% (n = 200,000) | Kinase-Glo luciferase, ATP luminescence, 8 min; also: % is scaled to controls: 0 for no effect and ±100 for the full control effect; nearly all actives have a fitted effect of over 60% in size
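Recombinant Kinase-Glo luciferase, 10 uM ATP (linear range), luciferin; imidazole pH 7.2 / KCl / MgCl2 / Tween / BSA buffer; 8 min RT; luminescence.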
The depositor's hits bear a star; ? = inconclusive; nt = no result shown; [ ] = another dose, or the depositor's remark. An excerpt weighted towards active compounds, which were near 7.4% of everything screened. Calls follow the shape of the dose curve; as a rule, active = well fitted curve in the direction sought with a large enough effect; inconclusive = small, poorly fitted or top-dose-only effect, or another doubt; inactive = no such curve, though single readings can be large; an effect the other way counts as inactive or inconclusive. Potency is read from the fitted curve at half-maximal effect.

SMILES	ELG1 genotoxic	Rab9 prom act	FLuc counter	NPC1 prom act	SMN2 splice up	Luc counter
O=C(CCCN1C(=O)/C(=C/c2ccccc2Cl)SC1=S)NNC(=O)c1ccccc1Cl	-2.7%	-27.0%	7.57µM*	-20.6%	-34.6%	-6.3%
COC(=O)c1c(C)[nH]c(C(=O)/C=C/c2ccccc2F)c1C	4.61µM*	1µM*	0.301µM*	1.26µM*	nt	nt
COc1cccc(OC)c1C(=O)Nc1cccc(-c2ccc(N3CCOCC3)nn2)c1	-0.2%	1.78µM*	1.51µM*	?	nt	nt
Cc1cccc(C(=O)Nc2ccccc2OCc2cc(=O)n3c(C)csc3n2)c1	nt	nt	-0.4%	nt	-16.8%	nt
COc1ccc(-n2nc3cc(C)c(N)c(Br)c3n2)cc1	7.31µM*	1.26µM*	1.07µM*	2.82µM*	7.94µM*	-1.9%
Cc1cccn2c(=O)c(C(=O)N3CCN(c4ccc(Cl)cc4)CC3)cnc12	nt	nt	-2.7%	nt	nt	nt
O=C(CSCC(=O)OCC(=O)c1ccc(Br)cc1)Nc1ccc(Br)cc1	2.3%	-7.5%	16.9µM*	-5.3%	-5.9%	3.8%
Cc1occc1C(=O)N/N=C/c1cccnc1	14.6%	10.0%	-22.7%	11.7%	16.0%	?
COc1ccccc1Nc1nc(C)c(C(=O)Nc2ccccc2)s1	1.0%	12.4%	15.1µM*	-5.1%	4.6%	2.4%
Clc1ncnc2c1oc1ccccc12	?	-1.2%	9.53µM*	1.3%	12.6µM*	-1.7%
COc1ccccc1C(=O)Nc1nnc(C)s1	13µM*	?	16.9µM*	?	18.3%	-5.7%
C[C@H]1Cc2c(COc3ccccc3)nc3c(c2CO1)CN(C(=O)C1CCCCC1)CC3	nt	nt	nt	nt	-19.1%[9.22 µM]	-1.4%[7.66 µM]
Cc1ccc(C)c(NC(=O)CN(C)S(=O)(=O)c2cccc3nsnc23)c1	nt	nt	-1.2%	nt	1.9%	nt
Cc1nc(N2CCOCC2)c2c(C(=O)N(C)Cc3ccccc3)c(C)oc2n1	nt	nt	-1.4%	nt	nt	nt
CC(C)c1ccc2oc(-c3ccc(Cl)c(NC(=O)c4cccs4)c3)nc2c1	nt	nt	2.13µM*	nt	3.9%	nt
Cc1noc(C)c1C(=O)Nc1nc2ccc(Cl)cc2s1	?	?	2.39µM*	?	nt	nt
N/C(=N\N=C\c1ccc2c(c1)OCO2)c1nonc1N	?	0.316µM*	0.953µM*	0.398µM*	3.55µM*	?
COc1ccc2c(c1)CCc1c-2n[nH]c1C(=O)NCCC(C)C	2.59µM*	0.794µM*	1.35µM*	1µM*	nt	nt
O=C(O)c1ccc(NC(=O)c2ccc3c(c2)C(=O)N(CC2CCCO2)C3=O)cc1 (configuration not stated)	-1.3%	-1.8%	?	2.9%	nt	nt
Cc1ccc(CC(Cc2nc3ccccc3[nH]2)c2nc3ccccc3[nH]2)cc1 (configuration not stated)	nt	nt	nt	nt	nt	-1.4%
CCOC(=O)c1c(NC(=O)c2c(-c3ccccc3)noc2C)sc(C)c1-c1ccccc1	-8.7%	21.3%	-1.5%	-10.6%	0.708µM*	-4.7%
Clc1cccc(Nc2nc(-c3cccnc3)cs2)c1	?	20.8%	13.5µM*	1.5%	5.0%	-2.8%
COc1ccc(-c2nnc(NC(=O)c3c(OC)cccc3OC)s2)cc1	-1.6%	3.0%	?	3.8%	nt	nt
Cc1ccc2[nH]c(-c3cccc(F)c3)cc(=O)c2c1	14.6µM*	-10.9%	13.5µM*	-4.6%	-1.9%	0.5%[39.9 µM]
Cc1cc(C)cc(C(=O)Nc2ccc(-c3nc4ncccc4o3)cc2)c1	nt	nt	0.6%	nt	-4.8%	nt
SMILES	ELG1 genotoxic	Rab9 prom act	FLuc counter	NPC1 prom act	SMN2 splice up	Luc counter
O=C(Nc1nnc2n1CCS2)c1cc(C(F)(F)F)cc(C(F)(F)F)c1	nt	nt	-2.9%	nt	nt	nt
Cc1ccc(C)c(N2CCN(c3nc4ccccc4c(=O)n3-c3ccc(Cl)cc3)CC2)c1	nt	nt	-8.9%	nt	0.9%	nt
Cn1c(=O)c(-c2cc(F)cc(F)c2)nc2cnc(Oc3ccccc3)nc21	nt	nt	nt	nt	-7.5%	-4.0%
N#Cc1cc2c(nc1SCc1ccncc1)CCC2	?	?	?	?	11.2µM*	-2.4%
COC(=O)c1ccccc1NC(=O)CSc1nc2ccccc2nc1Cc1ccccc1OC	nt	nt	-2.3%	nt	nt	nt
Cc1nc(NC(=O)c2ccco2)sc1-c1csc(Nc2ccc(Cl)cc2)n1	-9.7%	4.3%	10.7µM*	-1.6%	-26.8%	1.1%

Source: PubChem BioAssay (National Center for Advancing Translational Sciences (NCATS))
